Assay results from PubChem BioAssay (EPA / NIEHS).
Results filed as inconclusive are left out. Activity calls are given as the source filed them. Rule for the calls: active = hit-call score of the fitted dose curve at least 0.9, where 1 is the maximum; inconclusive = response in the unintended direction; inactive = score below 0.9.

Experiment: Tanguay_ZF_120hpf_JAW_legacy: (Legacy) Oregon State University Tanguay Lab 120 Hour Post-fertilization zebrafish Assay for Jaw Malformation (AID 2283638);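 for AC50: active means more embryos with jaw malformation than DMSO controls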
In short: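 Wild-type 5D embryos, chorion removed at 4 hpf, dosed singly from 6 hpf; 28C static, sealed, foil-covered, to 120 hpf. Endpoint: jaw defect yes/no (brightfield); mortality excludes scoring.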

Structure (SMILES)	outcome	AC50
COc1ccc(C(=O)Nc2nc3ccccc3c(NCc3ccccc3)c2C#N)cc1	inactive	–
CC1=C(C)S(=O)(=O)CCS1(=O)=O	inactive	–
Cc1cn([C@H]2C=C[C@@H](CO)O2)c(=O)[nH]c1=O	inactive	–
O=C(N[C@@H](c1ccccc1)[C@@H]1CCCCN1)c1cccc(C(F)(F)F)c1Cl	inactive	–
CCCCC(CC)COP(=O)(OCC(CC)CCCC)OCC(CC)CCCC (centres undefined)	inactive	–
COC(=O)CCCC(=O)OC	inactive	–
CCCCCCCCCCCCCCCCO	inactive	–
CC(N)=O	inactive	–
CCCCCCC(CCCCCCCCCCC(=O)OCC(COC(C)=O)OC(C)=O)OC(C)=O (centres undefined)	inactive	–
CC(=O)S[C@H](C(=O)N[C@H]1Cc2ccccc2[C@H]2CCC[C@@H](C(=O)O)N2C1=O)C(C)C	inactive	–
CCCCCCC(C=O)=Cc1ccccc1	inactive	–
CCCCc1nc2cccnc2n1Cc1ccc(-c2ccccc2-c2nnn[nH]2)cc1	inactive	–
CC(C)c1cccc(C(C)C)c1NC(=O)NS(=O)(=O)c1cc(C(C)(C)O)co1	inactive	–
CC(C)(C)c1ccccc1	–	4.3 µM (active)
O=C(NS(=O)(=O)/C=C/c1cccs1)c1ccc(F)cc1Br	inactive	–
CC1(C)C(=O)NC(=O)N1CO	inactive	–
CC(=O)O[C@]1(C(C)=O)CC[C@H]2[C@@H]3C=C(Cl)C4=CC(=O)[C@@H]5C[C@@H]5[C@]4(C)[C@H]3CC[C@@]21C	inactive	–
CC(=O)[C@@]1(O)CC[C@H]2[C@@H]3CCC4=CC(=O)CC[C@]4(C)[C@H]3CC[C@@]21C	inactive	–
CS(=O)(=O)c1ccc([C@@H](C[C@H]2CCC(=O)C2)C(=O)Nc2cnccn2)cc1Cl	inactive	–
CO[C@@H]1COCC[C@@H]1N[C@@H]1CC[C@@](C(=O)N2CCc3ncc(C(F)(F)F)cc3C2)(C(C)C)C1	inactive	–
OCC(CO)n1cnc(-c2ccc(F)cc2)c1-c1ccnc(Oc2ccccc2)n1	inactive	–
CN(C)CCCN(C)CCCN(C)C	inactive	–
CN(C)C(=O)NC1(c2ccccc2)CCN(CC[C@@]2(c3ccc(F)c(F)c3)CN(C(=O)c3ccccc3)CCO2)CC1	inactive	–
NC(=Nc1ccccc1)Nc1ccccc1	inactive	–
COc1ccc(OC(F)(F)F)cc1CN[C@H]1CCCN[C@H]1c1ccccc1	inactive	–
O=[Si]=O	inactive	–
Cc1cc(SC2=C(O)C[C@@](CCc3ccc(N)cc3)(C(C)C)OC2=O)c(C(C)(C)C)cc1CO	inactive	–
CCCCCCCCCC[N+](C)(C)[O-]	inactive	–
O=C(O)c1cccnc1	inactive	–
